Reference: PubChem BioAssay (NCI)
Compounds without any hit were thinned out: in the full panel of roughly 83,000, 20% have a hit.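 Each cell line was grown in a 96-well plate and treated with one concentration of compound for 48 hours. Values below 10 were considered active.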 Values without a mark were called inactive. The source made the active and inactive calls.

Tests used:
Test in all cases: NCI-60 one-dose screen, 48 h (100 = growth as untreated, 0 = no growth, -100 = all killed)
Conditions in all cases: 10 µM unless noted
NCI-H23 lung = test system: NCI-H23 lung
NCI-H226 lung = test system: NCI-H226 lung
NCI-H322M lung = test system: NCI-H322M lung
HOP-62 NSCLC = test system: HOP-62 NSCLC
NCI-H460 lung = test system: NCI-H460 lung
HOP-92 NSCLC = test system: HOP-92 NSCLC
NCI-H522 lung = test system: NCI-H522 lung
A549/ATCC NSCLC = test system: A549/ATCC NSCLC
786-0 renal = test system: 786-0 renal
COLO 205 colon = test system: COLO 205 colon

COc1cc2nc(-c3ccc(Cl)cc3)cc(OCCCN3CCCCC3)c2cc1OC
growth (NCI-H23 lung): 64.7%
growth (NCI-H226 lung): -9.93% (active)
growth (NCI-H322M lung): 63.1%
growth (HOP-62 NSCLC): 54.7%
growth (NCI-H460 lung): 25.6%
growth (HOP-92 NSCLC): 34.2%
growth (NCI-H522 lung): 34%
growth (A549/ATCC NSCLC): 36%
growth (786-0 renal): 72.5%

CN(C)CCn1c2ccc(Br)cc2c2nc3ccccc3nc21
growth (NCI-H23 lung): 36.1%
growth (NCI-H226 lung): 41.9%
growth (NCI-H322M lung): 35.2%
growth (HOP-62 NSCLC): 25.1%
growth (NCI-H460 lung): 12.6%
growth (HOP-92 NSCLC): 49.6%
growth (NCI-H522 lung): 29.8%
growth (A549/ATCC NSCLC): 17.4%
growth (786-0 renal): 33.7%
growth (COLO 205 colon): 9.69% (active)

COc1ccc(/C=C2\Oc3cc(OCCCCCN4CCCCC4)ccc3C2=O)cc1OC
growth (NCI-H23 lung): 78.6%
growth (NCI-H226 lung): 83.1%
growth (NCI-H322M lung): 97.9%
growth (HOP-62 NSCLC): 97.4%
growth (NCI-H460 lung): 59.2%
growth (HOP-92 NSCLC): 54.4%
growth (NCI-H522 lung): 89.9%
growth (A549/ATCC NSCLC): 88.7%
growth (786-0 renal): 84.4%

Cc1ccc(-c2[nH][nH]c(=O)c2-c2nc3ccccc3s2)cc1
growth (NCI-H23 lung): 96.2%
growth (NCI-H226 lung): 95.1%
growth (NCI-H322M lung): 105%
growth (HOP-62 NSCLC): 99.2%
growth (NCI-H460 lung): 105%
growth (HOP-92 NSCLC): 105%
growth (NCI-H522 lung): 89.2%
growth (A549/ATCC NSCLC): 107%
growth (786-0 renal): 101%

CC(=O)O[C@@H]1C2CCC3C(CC[C@@]4(C)C3CC[C@@H]4C(C)N(C)C)[C@@]2(C)CC[C@@H]1NC(=O)C=C(C)C (stereo not given in full)
growth (NCI-H23 lung): 33.9%
growth (NCI-H226 lung): 64.7%
growth (NCI-H322M lung): 13.1%
growth (HOP-62 NSCLC): -26.1% (active)
growth (NCI-H460 lung): -48.6% (active)
growth (HOP-92 NSCLC): 24.4%
growth (NCI-H522 lung): 65.7%
growth (A549/ATCC NSCLC): 32.3%

Cc1c2cc[nH]c(=O)c2c(C)c2c1[nH]c1cc(OCCN3CCN(C)CC3)ccc12
growth (NCI-H23 lung): -18.1% (active)
growth (NCI-H226 lung): 2.73% (active)
growth (NCI-H322M lung): 7.9% (active)
growth (HOP-62 NSCLC): -16.9% (active)
growth (NCI-H460 lung): -20.5% (active)
growth (HOP-92 NSCLC): 18.8%
growth (NCI-H522 lung): -23.9% (active)
growth (A549/ATCC NSCLC): -21.4% (active)
growth (786-0 renal): 20.9%

COc1cc2c(c(OC)c1OC)CCC(c1cccc(NC(=O)c3cccc(Br)c3)c1)O2 (stereo not given)
growth (NCI-H23 lung): 95.1%
growth (NCI-H226 lung): 93.7%
growth (NCI-H322M lung): 98.5%
growth (HOP-62 NSCLC): 99.8%
growth (NCI-H460 lung): 100%
growth (HOP-92 NSCLC): 94%
growth (NCI-H522 lung): 81%
growth (A549/ATCC NSCLC): 81.2%
growth (786-0 renal): 93.7%

O=C1c2ccc3c4c(ccc(c24)C(=O)N1CCCNCc1ccccc1)C(=O)N(CCCNCc1ccccc1)C3=O
growth (NCI-H23 lung): -72.9% (active)
growth (NCI-H226 lung): -54.1% (active)
growth (NCI-H322M lung): -37.8% (active)
growth (HOP-62 NSCLC): -38.5% (active)
growth (NCI-H460 lung): -73.1% (active)
growth (HOP-92 NSCLC): -12.5% (active)
growth (NCI-H522 lung): -91.2% (active)
growth (A549/ATCC NSCLC): -91.1% (active)
growth (786-0 renal): -46.3% (active)

O=C(/C=C/c1ccc(F)cc1)c1ccc(NC(=O)N2CCN(c3cc4c(cc3F)c(=O)c(C(=O)O)cn4C3CC3)CC2)cc1
growth (NCI-H23 lung): 92.8%
growth (NCI-H226 lung): 96.1%
growth (NCI-H322M lung): 100%
growth (HOP-62 NSCLC): 98%
growth (NCI-H460 lung): 82.9%
growth (HOP-92 NSCLC): 88.5%
growth (NCI-H522 lung): 87%
growth (A549/ATCC NSCLC): 102%
growth (786-0 renal): 92.4%

COc1cc(NC(=O)CSc2nc3ccc(C)cc3c(=O)n2Cc2ccccc2)cc(OC)c1OC
growth (NCI-H23 lung): 74.2%
growth (NCI-H226 lung): 24.7%
growth (NCI-H322M lung): 63.4%
growth (HOP-62 NSCLC): 45.5%
growth (NCI-H460 lung): 57.3%
growth (HOP-92 NSCLC): 0.585% (active)
growth (NCI-H522 lung): 31.9%
growth (A549/ATCC NSCLC): 66.6%
growth (786-0 renal): 43.3%

Nc1n[nH]c2cccc(C#Cc3cccc(C(=O)Nc4cc(CN5CCOCC5)cc(C(F)(F)F)c4)c3)c12
growth (NCI-H23 lung): 38.4%
growth (NCI-H226 lung): 26.7%
growth (NCI-H322M lung): 62.1%
growth (HOP-62 NSCLC): 38.7%
growth (NCI-H460 lung): 26.6%
growth (HOP-92 NSCLC): -7.48% (active)
growth (NCI-H522 lung): 39.3%
growth (A549/ATCC NSCLC): 42.4%
growth (786-0 renal): 63.8%

C=C(CBr)[C@@H]1CC[C@]2(COC(C)=O)CC[C@]3(C)[C@H](CC[C@@H]4[C@@]5(C)CCCNC(C)(C)[C@@H]5CC[C@]43C)[C@@H]12
growth (NCI-H23 lung): 37.7%
growth (NCI-H226 lung): 76.9%
growth (NCI-H322M lung): 83.1%
growth (HOP-62 NSCLC): 67.9%
growth (NCI-H460 lung): 17%
growth (HOP-92 NSCLC): 39.3%
growth (NCI-H522 lung): 31.1%
growth (A549/ATCC NSCLC): 34.4%
growth (786-0 renal): 45.7%

N/C(=N\C(N)=N\c1nc2ccccc2s1)c1cccc(Cl)c1
growth (NCI-H23 lung): 58.4%
growth (NCI-H226 lung): 85.6%
growth (NCI-H322M lung): 97.7%
growth (HOP-62 NSCLC): -8.36% (active)
growth (NCI-H460 lung): 51.7%
growth (HOP-92 NSCLC): 108%
growth (NCI-H522 lung): 87.5%
growth (A549/ATCC NSCLC): 9.74% (active)
growth (786-0 renal): 94.4%

Brc1ccc(Nc2csc(-c3ccccn3)n2)cc1
growth (NCI-H23 lung): 87.7%
growth (NCI-H226 lung): 70.1%
growth (NCI-H322M lung): 84.1%
growth (HOP-62 NSCLC): 88.2%
growth (NCI-H460 lung): 96.7%
growth (HOP-92 NSCLC): 102%
growth (NCI-H522 lung): 78.9%
growth (A549/ATCC NSCLC): 99.4%
growth (786-0 renal): 98.9%

OCc1cnc2ccccc2c1NC1CCCCCC1
growth (NCI-H23 lung): 77.4%
growth (NCI-H226 lung): 80.4%
growth (NCI-H322M lung): 89.3%
growth (HOP-62 NSCLC): 95.8%
growth (NCI-H460 lung): 93.1%
growth (HOP-92 NSCLC): 83.6%
growth (NCI-H522 lung): 61.7%
growth (A549/ATCC NSCLC): 84.6%
growth (786-0 renal): 101%
